Inconclusive results are not listed. Where a call stands in place of a potency, no number is given. Activity calls are given as the source filed them. Calls follow the shape of the dose curve; as a rule, active = well fitted activation curve with a large enough effect; inconclusive = small, poorly fitted or top-dose-only effect; inactive = flat fitted curve, though single readings scatter.
test: qHTS for Inhibitors of Cell Surface uPA Generation: Confirmatory Assay for Cherry-picked Compounds; settings: cell surface uPA activity generation, qHTS confirmation; series mostly up to 115 µM
From the text: The overall objective of this project is to perform a quantitative high throughput screen (qHTS) to identify novel compounds that inhibit the generation of cell surface urokinase activity. The urokinase plasminogen activator (uPA) is one of the two primary endogenous systems that mediate plasminogen activation into plasmin. Members of this system, including uPA and its receptor (uPAR), are overexpressed in several malignant tumors. This system plays a major role in adhesion, migration, invasion and metastasis of cancer cells. Small molecule inhibitors of the uPA system will serve as probes to understand the molecular mechanisms of the uPA cascade and better understanding the micro-environmental circumstances that facilitate the activation of plasminogen by uPA, and finally may provide novel candidate agents for anticancer drug therapy.
[…] […] Upon inhibition of the uPA activation cascade, the subsequent cell surface uPA activity-dependent translocation of LF into the cytoplasm is inhibited. ATP-Lite is used to measure intracellular ATP concentrations (measure cell viability) which remain increased if LF entry into the cytoplasm is inhibited. This validation assay was performed using a small set of cherry picked compounds. Activation of cell viability (increase in luminescence signal) due to inhibition of the cell surface uPA generation is the desired outcome of this assay.
NIH Chemical Genomics Center [NCGC]
NIH Molecular Libraries Probe Centers Network [MLPCN]
Assay Submitter (PI): Thomas Bugge, National Institute of Dental and Craniofacial Research, NIH
Cultured RAW 264.7 were dispensed into 1536-well clear bottom, white walled tissue culture plates at a density of 4000 cells/well and were incubated overnight (12-16 h) at 37 C in a 5% CO2 incubator. Serially diluted compounds (1:5 dilution) in 23 nl DMSO were added to cells (0.0024 uM to 3.83 uM final concentration). […] Compound and reagent-treated plates were incubated for 24 h at 37 C in a 5% CO2 incubator. Three microliter of PerkinElmer ATPlite was then added to each well and luminescence was detected using the PerkinElmer ViewLux plate reader for a 5 sec exposure.
Potency is read from the fitted curve at half-maximal effect.

Structure (SMILES)	Potency
Cc1[nH]c2ccccc2c1C(=O)C(C)OC(=O)c1ccccc1NCCO (stereo not given)	inactive
NS(=O)(=O)c1ccc(CCNC(=O)c2ccc(Cl)s2)cc1	inactive
CC1CC(C)CN(CCCNC(=O)CN2C(=O)CSc3ccc(S(=O)(=O)N4CCOCC4)cc32)C1 (stereo not given)	inactive
CN1CCN(c2ccc(S(=O)(=O)N3CCOCC3)cc2NC(=O)CSCc2ccccc2)CC1	inactive
COCCN(C(=O)c1ccc(OC2CCN(S(=O)(=O)N(C)C)CC2)cc1)C(C)C	inactive
COc1ccc(Cc2nnc(Nc3ccc(C)cc3)o2)cc1OC	inactive
Cc1ccccc1NC(=O)N1CCN(c2ncccn2)CC1	inactive
O=C(C1CCCCN1S(=O)(=O)c1ccc(F)cc1)N1CCN(c2ccccc2F)CC1 (stereo not given)	inactive
CCN(c1ccc(OC)cc1)S(=O)(=O)c1ccc2c(c1)NC(=O)CS2	inactive
Cc1ccc(C23CC4CC(CC(C(=O)NN)(C4)C2)C3)cc1	inactive
CC(C)NC(=O)CN1CCC(c2nc3ccccc3[nH]2)CC1	inactive
O=C(COc1ncnc2sccc12)Nc1cccc(S(=O)(=O)N2CCCC2)c1	inactive
COc1ccc(-n2nnnc2SCC(=O)Nc2nnc(C)s2)cc1	inactive
Cc1ccc(C2=NS(=O)(=O)N(C)C(C(=O)NC3CCCC3)=C2)cc1	inactive
COc1ccc(/C(N)=N/OC(=O)Cc2ccccc2OC)cc1	inactive
CN1CC[C@]23c4ccccc4N[C@H]1[C@]21CCN(C)[C@H]3Nc2ccccc21	inactive
COCCNC(=O)C(c1c[nH]c2ccccc12)N(C(=O)c1snc(C(N)=O)c1N)c1cccc(OC)c1 (stereo not given)	inactive
Cc1nc(SCc2nc3ccccc3[nH]2)c2oc3cc([N+](=O)[O-])ccc3c2n1	inactive
Cc1ccc(/C=N/NC(=O)c2ccc3nc[nH]c3c2)s1	inactive
CC1CCN(C2=C(NS(=O)(=O)c3ccc(Br)cc3)C(=O)c3ccccc3C2=O)CC1	inactive

Structure (SMILES)	Potency
Cc1ccnc(NS(=O)(=O)c2ccc(NC(=O)C3C4C=CC(C4)C3C(=O)O)cc2)n1 (stereo not given)	inactive
COc1ccc(C(=O)NNC(=O)Cc2ccc(Cl)cc2)cc1	inactive
COCCNC(=S)N(CCc1c(C)[nH]c2ccccc12)Cc1ccco1	inactive
CN(CCO)c1ccc(C(C(=O)c2ccccc2)c2ccc(N(C)CCO)cc2)cc1	inactive
CCOC(=O)C1(CCOc2ccccc2)CCN(Cc2ccc(O)c(OC)c2)CC1	inactive
CCCCn1c(SCC(=O)Nc2cc(C(F)(F)F)ccc2Cl)nnc1C(CC)N(C)C (stereo not given)	52.1 µM (active)
O=C(Nc1ccc(Cl)cn1)C1CCCN(c2ncnc3c2nc2n3CCCCC2)C1 (stereo not given)	inactive
Cc1ccc(S(=O)(=O)NCC(=O)OC(C)C(=O)NCc2ccc3c(c2)OCO3)cc1 (stereo not given)	inactive
CCNc1nc(Nc2ccc(C)c(Cl)c2)c2cnn(C)c2n1	inactive
COc1ccc(N2CCN(C3CCN(S(=O)(=O)c4ccc(F)cc4)CC3)CC2)cc1	inactive
CC(C)(C)C(=O)NCCc1nc2ccccc2n1CC(=O)c1ccc(Cl)cc1	inactive
Cc1cc(C)cc(NC(=O)C(OC(=O)c2ccc(O)cc2)c2ccccc2)c1 (stereo not given)	inactive
Cc1nc(N2CCN(c3ccc(Cl)cc3)CC2)[nH]c(=O)c1C	inactive
C=CCN1C=C2C(=O)C(C)(OC(=O)c3cnc4ccccc4n3)C(=O)C=C2C=C1/C=C/COC (stereo not given)	inactive
OCC[C@@H]1C[C@H](O)[C@@H](O)[C@]2(OCCc3ccccc32)O1	inactive
COc1cccc(C(=O)NCc2ccc3[nH]c(C)cc3c2)c1	inactive
COc1ccc(N2CCN(C(=O)COc3ccc4c(C)c(C)c(=O)oc4c3C)CC2)cc1	inactive
O=C1[C@H]2[C@@H](c3ccc(F)cc3)N3C(=O)N(c4cccc(F)c4)C(=O)[C@@]3(Cc3ccc(Cl)cc3)[C@H]2C(=O)N1C1CCCCC1	inactive
O=C(NCCCn1cccn1)C1CCC(=O)N(Cc2ccccc2F)C1 (stereo not given)	inactive
COc1ccc(NC(=O)CN2C(=O)CSc3ncccc32)cc1	inactive

— PubChem BioAssay AID720519 (National Center for Advancing Translational Sciences (NCATS), 2013)
